The panel holds about 83,000 compounds, 20% with a hit somewhere; the sample as a whole holds those more often.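 In brief: 96-well plates, 48 h treatment, single concentration, percent growth endpoint.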 Calls of active or inactive are those of the source. Rule for the calls: active = growth percent below 10; inactive = the rest.
Legend:
Test in all cases: NCI-60 one-dose screen, 48 h (100 = growth as untreated, 0 = no growth, -100 = all killed)
Conditions in all cases: 10 µM unless noted
HCT-15 colon = system: HCT-15 colon
HT29 colon = system: HT29 colon
SNB-75 CNS = system: SNB-75 CNS
SNB-19 CNS = system: SNB-19 CNS
U251 CNS = system: U251 CNS
PC-3 prostate = system: PC-3 prostate
SK-MEL-5 melanoma = system: SK-MEL-5 melanoma
UACC-62 melanoma = system: UACC-62 melanoma
LOX IMVI melanoma = system: LOX IMVI melanoma
SK-MEL-28 melanoma = system: SK-MEL-28 melanoma
SK-MEL-2 melanoma = system: SK-MEL-2 melanoma
EKVX NSCLC = system: EKVX NSCLC
SN12C renal = system: SN12C renal
UO-31 renal = system: UO-31 renal
TK-10 renal = system: TK-10 renal
ACHN renal = system: ACHN renal
CAKI-1 renal = system: CAKI-1 renal
A498 renal = system: A498 renal
CCRF-CEM leukemia = system: CCRF-CEM leukemia
MOLT-4 leukemia = system: MOLT-4 leukemia

Measured: growth

CN(C)CCn1c(=O)c2ccccc2n2nc3ccccc3c12
active: A498 renal 9.6%
inactive: HCT-15 colon 84.1% | HT29 colon 78.9% | SNB-75 CNS 93.5% | SNB-19 CNS 78.1% | U251 CNS 88.8% | PC-3 prostate 99.3% | SK-MEL-5 melanoma 87.2% | UACC-62 melanoma 72.7% | LOX IMVI melanoma 56.4% | SK-MEL-28 melanoma 116% | SK-MEL-2 melanoma 128% | EKVX NSCLC 94.1% | SN12C renal 69.9% | UO-31 renal 52.9% | TK-10 renal 97.9% | ACHN renal 46.6% | CAKI-1 renal 77.6% | CCRF-CEM leukemia 81.8% | MOLT-4 leukemia 29.9%

Cc1nn(-c2ccc([N+](=O)[O-])cc2)c2ncnc(N/N=C/c3ccccc3O)c12
active: SK-MEL-5 melanoma -42% | UACC-62 melanoma -11.3% | LOX IMVI melanoma 6.25% | EKVX NSCLC -0.848% | SN12C renal 6.16% | UO-31 renal -11.5% | CAKI-1 renal 3.95% | CCRF-CEM leukemia -12.4% | MOLT-4 leukemia 4%
inactive: HCT-15 colon 26.2% | HT29 colon 30.1% | SNB-75 CNS 37.9% | SNB-19 CNS 18% | U251 CNS 11.4% | PC-3 prostate 27% | SK-MEL-28 melanoma 22% | SK-MEL-2 melanoma 31.6% | TK-10 renal 35.5% | ACHN renal 12% | A498 renal 65.6%

CNC(=O)NCC1OC(n2cnc3c(NC(=O)Nc4ccccc4)ncnc32)C2OC(=O)CC12 (stereo not given)
inactive: HCT-15 colon 92.2% | HT29 colon 110% | SNB-75 CNS 96.7% | SNB-19 CNS 103% | U251 CNS 96.2% | PC-3 prostate 99.8% | SK-MEL-5 melanoma 110% | UACC-62 melanoma 99.2% | LOX IMVI melanoma 62.7% | SK-MEL-28 melanoma 107% | SK-MEL-2 melanoma 70% | EKVX NSCLC 102% | SN12C renal 113% | UO-31 renal 64.2% | TK-10 renal 99.3% | ACHN renal 94.9% | CAKI-1 renal 100% | A498 renal 93.7% | CCRF-CEM leukemia 94.1% | MOLT-4 leukemia 69.7%

COc1cccc(CNc2c3ccccc3nc3ccccc23)c1OC
inactive: HCT-15 colon 19.8% | HT29 colon 14.4% | SNB-75 CNS 68% | SNB-19 CNS 35.5% | U251 CNS 34.5% | PC-3 prostate 37.6% | SK-MEL-5 melanoma 55.8% | UACC-62 melanoma 51.3% | LOX IMVI melanoma 13% | SK-MEL-28 melanoma 66.1% | SK-MEL-2 melanoma 79.2% | EKVX NSCLC 36.3% | SN12C renal 30.9% | UO-31 renal 25.2% | TK-10 renal 59.5% | ACHN renal 21.1% | CAKI-1 renal 33.7% | CCRF-CEM leukemia 39.5% | MOLT-4 leukemia 17.9%
active: A498 renal -4.13%

CCN(CCNc1ccc(C)c2sc3cc(Cl)ccc3c(=O)c12)CC(C)(C)O
inactive: HCT-15 colon 17.5% | HT29 colon 21.7% | SNB-75 CNS 68.5% | SNB-19 CNS 71% | U251 CNS 46.3% | PC-3 prostate 81.2% | SK-MEL-5 melanoma 63.4% | LOX IMVI melanoma 41.8% | SK-MEL-2 melanoma 56.6% | EKVX NSCLC 82% | SN12C renal 71.5% | UO-31 renal 50.5% | TK-10 renal 75.7% | ACHN renal 69.3% | CAKI-1 renal 55.8% | A498 renal 75.5% | CCRF-CEM leukemia 79.5% | MOLT-4 leukemia 70.5%
active: UACC-62 melanoma -60.1% | SK-MEL-28 melanoma -33%

Clc1ccc(Nc2ncc(Cc3cccc(Cl)c3Cl)s2)cc1
inactive: HCT-15 colon 92.3% | HT29 colon 95.7% | SNB-75 CNS 116% | SNB-19 CNS 98% | U251 CNS 85.7% | PC-3 prostate 88% | SK-MEL-5 melanoma 97.1% | UACC-62 melanoma 81.6% | LOX IMVI melanoma 97.7% | SK-MEL-28 melanoma 95.6% | SK-MEL-2 melanoma 101% | EKVX NSCLC 97.9% | SN12C renal 90.8% | UO-31 renal 72.5% | TK-10 renal 98.3% | ACHN renal 97.5% | CAKI-1 renal 87.7% | A498 renal 93.7% | CCRF-CEM leukemia 94% | MOLT-4 leukemia 86.7%

Cc1cc(=O)n(C(=S)Nc2ccc(Cl)cc2)c2cc(O)ccc12
inactive: HCT-15 colon 105% | HT29 colon 104% | SNB-75 CNS 86.1% | SNB-19 CNS 102% | U251 CNS 101% | PC-3 prostate 95.6% | SK-MEL-5 melanoma 95.3% | UACC-62 melanoma 100% | LOX IMVI melanoma 99.3% | SK-MEL-28 melanoma 114% | SK-MEL-2 melanoma 104% | EKVX NSCLC 94.7% | SN12C renal 105% | UO-31 renal 72.2% | TK-10 renal 116% | ACHN renal 100% | CAKI-1 renal 85.1% | A498 renal 122% | CCRF-CEM leukemia 110% | MOLT-4 leukemia 102%

COc1ccc2c(c1)C(C)Cc1c(ncnc1-n1cnc3cc(C)ccc31)N2C (stereo not given)
active: HT29 colon 5.82% | SK-MEL-5 melanoma -14.1% | A498 renal 6.42% | CCRF-CEM leukemia 7.96%
inactive: HCT-15 colon 13.2% | SNB-75 CNS 63.3% | SNB-19 CNS 33.5% | U251 CNS 18.5% | PC-3 prostate 24.7% | UACC-62 melanoma 36.1% | LOX IMVI melanoma 21.9% | SK-MEL-28 melanoma 64.3% | SK-MEL-2 melanoma 47.4% | EKVX NSCLC 40.3% | SN12C renal 30.1% | UO-31 renal 43.5% | TK-10 renal 53.6% | ACHN renal 29% | CAKI-1 renal 23.2% | MOLT-4 leukemia 11%

CN(C)C1CN(C(=O)c2cc(-c3ccc4ncnc(N5CCc6cc(F)c(Cl)cc65)c4c3)cnc2N)C1
active: HCT-15 colon 7.17% | SNB-75 CNS -27% | PC-3 prostate 7.13% | SK-MEL-5 melanoma -20.8% | UACC-62 melanoma -19.7% | LOX IMVI melanoma 7.5% | SK-MEL-28 melanoma 8.13% | SK-MEL-2 melanoma -11.5% | UO-31 renal 7.34% | TK-10 renal 5.66% | CAKI-1 renal 0.593% | A498 renal -78.2% | MOLT-4 leukemia 4.86%
inactive: HT29 colon 14.8% | SNB-19 CNS 23.5% | U251 CNS 25% | EKVX NSCLC 10.1% | SN12C renal 11.1% | ACHN renal 10.8% | CCRF-CEM leukemia 15.7%

Cc1[nH]c(C(=O)Nc2ccccc2OC2CCN(CCN3CCOCC3)CC2)c(Cl)c1Cl
inactive: HCT-15 colon 83.6% | HT29 colon 73.7% | SNB-75 CNS 76.1% | SNB-19 CNS 107% | U251 CNS 93.3% | PC-3 prostate 78.3% | SK-MEL-5 melanoma 87.9% | UACC-62 melanoma 108% | LOX IMVI melanoma 86.3% | SK-MEL-28 melanoma 104% | SK-MEL-2 melanoma 101% | EKVX NSCLC 86% | SN12C renal 97.7% | UO-31 renal 51.9% | TK-10 renal 69.7% | ACHN renal 94.7% | CAKI-1 renal 84% | A498 renal 71.6% | CCRF-CEM leukemia 89.4% | MOLT-4 leukemia 72.6%

CCn1cc(C(=O)N/N=C/c2ccccc2)c(=O)c2cc(F)c(N3CCNC(C)C3)c(F)c21 (stereo not given)
inactive: SNB-75 CNS 92.8% | SNB-19 CNS 18.9% | PC-3 prostate 48.9% | SK-MEL-5 melanoma 11.9% | SK-MEL-2 melanoma 93.4% | EKVX NSCLC 34.3% | SN12C renal 61.7% | UO-31 renal 47.5% | TK-10 renal 82.7% | ACHN renal 56.8% | CAKI-1 renal 45.8% | A498 renal 99.6%
active: HCT-15 colon -86.5% | HT29 colon -92% | U251 CNS -92.3% | UACC-62 melanoma -27.9% | LOX IMVI melanoma -87.3% | SK-MEL-28 melanoma -78.8% | CCRF-CEM leukemia -52.1% | MOLT-4 leukemia -24.5%

CNC(=O)c1cc(Oc2ccc3c(c2)sc2nc(-c4ccc(Cl)c(C(F)(F)F)c4)cn23)ccn1
inactive: HCT-15 colon 65% | HT29 colon 56% | SNB-75 CNS 81.4% | SNB-19 CNS 77.2% | U251 CNS 71.9% | PC-3 prostate 45.3% | SK-MEL-5 melanoma 18.8% | UACC-62 melanoma 60.6% | LOX IMVI melanoma 50% | SK-MEL-28 melanoma 80.1% | SK-MEL-2 melanoma 59.4% | EKVX NSCLC 46.7% | SN12C renal 64.4% | UO-31 renal 58.8% | TK-10 renal 48.3% | ACHN renal 62.9% | CAKI-1 renal 74.1% | A498 renal 50.6% | CCRF-CEM leukemia 47.4% | MOLT-4 leukemia 41.6%

Fc1cccc(CNc2c3ccccc3nc3ccccc23)c1
inactive: HCT-15 colon 22.9% | HT29 colon 14.3% | SNB-75 CNS 63% | SNB-19 CNS 35.9% | U251 CNS 35.2% | PC-3 prostate 49% | SK-MEL-5 melanoma 60.5% | UACC-62 melanoma 50.3% | LOX IMVI melanoma 12.3% | SK-MEL-28 melanoma 78.5% | SK-MEL-2 melanoma 81.4% | EKVX NSCLC 32% | SN12C renal 32.8% | UO-31 renal 24% | TK-10 renal 64.1% | ACHN renal 17.1% | CAKI-1 renal 27% | CCRF-CEM leukemia 46.3% | MOLT-4 leukemia 14.9%
active: A498 renal -12.6%

Cc1ccc(OCCOCCOCCOCCOCCOc2ccc(C)n(O)c2=S)c(=S)n1O
inactive: HCT-15 colon 29% | HT29 colon 25.7% | SNB-75 CNS 24.8% | SNB-19 CNS 16.7% | U251 CNS 12.3% | PC-3 prostate 33.3% | SK-MEL-28 melanoma 33.2% | SK-MEL-2 melanoma 15.7% | EKVX NSCLC 13.1% | TK-10 renal 30.2% | A498 renal 20.4%
active: SK-MEL-5 melanoma -32.3% | UACC-62 melanoma -13.9% | LOX IMVI melanoma 3.58% | SN12C renal 8.41% | UO-31 renal -26.1% | ACHN renal 8.16% | CAKI-1 renal 7.97% | CCRF-CEM leukemia 1.49% | MOLT-4 leukemia 2.29%

O=c1cc(CP(=O)(O)O)c2cc(O)c(-c3ccccc3)cc2o1
inactive: HCT-15 colon 101% | HT29 colon 108% | SNB-75 CNS 83.8% | SNB-19 CNS 96.8% | U251 CNS 100% | PC-3 prostate 98.6% | SK-MEL-5 melanoma 98.1% | UACC-62 melanoma 97.8% | LOX IMVI melanoma 99.5% | SK-MEL-28 melanoma 104% | SK-MEL-2 melanoma 107% | EKVX NSCLC 89% | SN12C renal 98.2% | UO-31 renal 88.2% | TK-10 renal 106% | ACHN renal 98.4% | CAKI-1 renal 93% | A498 renal 109% | CCRF-CEM leukemia 93.6% | MOLT-4 leukemia 99.2%

COc1cc(Cc2cc(OC)c(O)c(OC)c2)cc(OC)c1O
inactive: HCT-15 colon 60.9% | HT29 colon 110% | SNB-75 CNS 82.2% | SNB-19 CNS 102% | U251 CNS 102% | PC-3 prostate 80.2% | SK-MEL-5 melanoma 101% | UACC-62 melanoma 94.9% | LOX IMVI melanoma 80.7% | SK-MEL-28 melanoma 82.4% | SK-MEL-2 melanoma 76.6% | EKVX NSCLC 110% | SN12C renal 97.7% | UO-31 renal 120% | TK-10 renal 107% | ACHN renal 106% | CAKI-1 renal 73.9% | A498 renal 88.6% | CCRF-CEM leukemia 59.9% | MOLT-4 leukemia 74.9%

Source: PubChem BioAssay (NCI)
